Pf Dd2 inh = Plasmodium falciparum Dd2 growth inhibition. P. falciparum Dd2 growth, SYBR Green, 72 h. Potency, µM (highest dose often 28.9 µM), inactives show top-dose activity, negative = inhibition, actives largely listed as inhibitors. actives 4.3% (n = 120,000); active means well fitted inhibition curve with a large enough effect;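 further: plate controls were DMSO vehicle for no effect and reference drug for full effect; nearly all actives have a fitted effect of over 65% in size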
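Readout: SYBR Green fluorescence, 485 nm excitation, 535 nm emission, after ~16 h lysis at 37C. Before that, Dd2-infected red cells (2.5% hematocrit) grew 72 h with compound, 29 uM top final concentration.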
* = called active by the depositor; i = inactive; [ ] = another dose, or the depositor's remark. The entries come from a sample that favours hits as a whole. Potency means the concentration at half of the fitted maximal effect.

SMILES | Pf Dd2 inh
CC1(C(=O)N2CCCC2)CCCc2cnc(Nc3ccccc3)nc21 (stereo not drawn) | -5.4%[44.1 µM]
O=C1NCN(Cc2ccc(Cl)cc2)C12CCN(Cc1cccc3ccccc13)CC2 | -29.0%
CC(=O)NC[C@@H]1C=C(C)[C@H](CC(=O)NCc2cccnc2)C[C@H]1C(C)C | 40.2%[44.1 µM]
O=C(c1ccco1)N1CCN(C(=O)c2cnn(-c3cccc(F)c3)c2C2CCNCC2)CC1 | 1.9%
COc1cc(OC)cc(C(=O)N2C[C@@H](F)C[C@H]2C(=O)N2CCCCC2)c1 | 23.7%
O=C1NCc2ccccc2CC12CCCN2Cc1ccc(O)cc1O (stereo not drawn) | -7.7%
CC1CCCCN1C(=O)CSc1n[nH]c(-c2ccccc2Cl)n1 (stereo not drawn) | 7.8%
CC1(c2ccccc2)N(Cc2ccccc2F)C(=O)OC12CCN(Cc1ccc(C#N)cc1)CC2 (stereo not drawn) | -22.8%
Cc1ccc(-c2nc3ccc(Br)cn3c2Nc2ccc3c(c2)OCO3)o1 | -20.5%
CN(Cc1ccc(-c2ccccc2)cc1)Cc1cccnc1 | 3.98µM*
COc1cccc(C2Cn3nnc(-c4nc(-c5cccc(C(F)(F)F)c5)no4)c3CO2)c1 (stereo not drawn) | i
Cc1ccc(CN2CCCC23Cc2ccccc2CNC3=O)cc1 (stereo not drawn) | 10µM*
C[C@]1(CO)[C@H]2Cc3sc(NC(=O)c4ccco4)nc3[C@@H](CC(=O)NCc3cccnc3)[C@]2(C)CC[C@H]1O | 7.08µM*
C[C@H](C(=O)N(C)CCC#N)C1CC[C@@]2(C)Cc3sc(NC(=O)C4CC4)nc3[C@@H](C)[C@@H]2[C@H]1O (stereo partly drawn) | -2.7%
CN(Cc1cccnc1)c1nc2c(c(=O)[nH]1)CCN(Cc1ccccc1C#N)CC2 | -12.0%[5.79 µM]
COc1cccc2c1OCC(C(=O)N1CCC(NS(C)(=O)=O)CC1)C2 (stereo not drawn) | 4.5%
CN1CCCCCC(O)c2cc(C(=O)N3CCN(C4CCCCC4)CC3)ccc21 (stereo not drawn) | i
COc1ccc(CCC(=O)N2CCC(Cc3nc(C4CC4)n[nH]3)CC2)cc1 | i
CC(C)(C)C1CCC2(CC1)NC(=O)N(CC(=O)N1CCCCC1)C2=O (stereo not drawn) | -10.4%
CC(C)CNC(=O)N1CCC(c2nc(CCOCC3CCOCC3)no2)C1 (stereo not drawn) | -20.1%
Cc1ccc(C)c(OCC(=O)c2ccc3c(c2)N(C(C)C(=O)N2CCCC2)C(=O)CO3)c1 (stereo not drawn) | i
COC(=O)[C@@H](Cc1cccnc1)NC(=O)[C@H]1CN(C(C)=O)CCN1C(=O)N1CCOCC1 | 10.3%
CNC(=O)CC1C(=O)NCCN1C(=O)c1cc(COc2ccccc2)[nH]n1 (stereo not drawn) | -4.2%
COc1ccccc1Cn1cc(C(=O)c2ccccc2)c(=O)c2cc(OC)c(OC)cc21 | 2.51µM*
CCN1C(=O)CCN(CC2CCCCC2)CC12CCOCC2 | 3.55µM*
SMILES | Pf Dd2 inh
Fc1ccc(N2CCN(Cc3nnc(-c4ccccc4Cl)o3)CC2)cc1 | 2.4%
O=C(CCc1ccccc1)N(Cc1cccnc1)c1nc2c(F)cccc2s1 | i
COc1ccc(S(=O)(=O)N[C@H](C)c2onc(-c3cccnc3)c2C(=O)O)cc1 | 19.2%[44.1 µM]
COC[C@@H]1CN(C(=O)c2cc(C3CC3)[nH]n2)C[C@H]1c1ccccn1 | -34.9%
Cn1nc(C2CCN([S+](=O)([O-])c3cccc(C(F)(F)F)c3)CC2)[nH]c1=O | -11.4%
Cc1ccc(-c2cc(C(=O)NCc3cnn(C)c3C)c3cc(Br)ccc3n2)cc1 | 11.2µM*
Cc1c(C(=O)OCC2CCCCC2)[nH]c2c1C(=O)CC(c1ccc(Cl)cc1)C2 (stereo not drawn) | 2.9%
COc1ccc(Cl)cc1NC(=O)N1CCC(CN2CCCCCC2)CC1 | -11.0%
COc1ccc(CN(C)Cc2ccc(-c3ccccc3)cc2)cc1 | i
COc1ccc(NC(=O)c2ccc3c(c2)N(Cc2cccc(Cl)c2)C(=O)c2ccccc2S3=O)cc1Cl (stereo not drawn) | 3.16µM*
COCCN1CCCCCC(O)c2cc(C(=O)NCCCc3ccccc3)ccc21 (stereo not drawn) | -24.0%
COc1cccc(CN2CCc3c(cc(C(=O)N(C)C)n3C)C2)c1 | -15.5%
COCCNC(=O)C(=O)Nc1ccc2nc3n(c(=O)c2c1)CCCCC3 | -16.7%
O=C(C[C@H]1NC(=O)c2ccccc2NC1=O)NCCc1ccccn1 | -5.0%
COc1cccc(CNC(=O)Cn2ccn3nc4c(c3c2=O)CCCCC4)c1OC | i
CN1C(=O)c2cccn2CC1C(=O)NCc1ccccc1 (stereo not drawn) | -12.1%
Fc1cccc(Cc2noc(-c3nc(-c4ccccc4F)no3)n2)c1 | -9.0%
COc1ccccc1C(=O)N[C@@H]1CN(C2CCOCC2)C[C@H]1CN(C)C | i
COC(=O)CNC(=O)NCCc1noc(C2CC2)n1 | -18.1%
O=C(NCc1ccccc1)c1ccc(CS(=O)(=O)c2c(Cl)cccc2Cl)o1 | i
CC(C)Oc1cc(N(C)CC2CC(=O)N(C(C)(C)C)C2)nc(N)n1 (stereo not drawn) | -2.5%

Screens deposited in PubChem BioAssay by National Center for Advancing Translational Sciences (NCATS).
